Measurements: PubChem BioAssay AID463193 (University of Pittsburgh Molecular Library Screening Center, 2010)
About 1,900 (1%) of roughly 190,000 compounds were called active.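 Rule for the calls: active = percentage of spot-positive cells more than 3 SD above its plate mean, without a fluorescence outlier flag or 80% toxicity; inconclusive = no clear call, values can overlap the other calls; inactive = the rest.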 The sample as a whole holds a higher share of actives than the screen did.

Assay: GFP-LC3 puncta formation changes – imaging, high-content, MEF GFP-LC3, primary screen (AID 463193);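 for % cells with GFP-LC3 spots: spot-positive cell cutoff set from DMSO-treated cells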;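 for toxicity: cell loss after 18 h compound exposure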
Conditions: autophagy, at 10 µM; % cells with GFP-LC3 spots: stronger effect = higher value; toxicity: measured here: cell loss, nuclei count

Row | Structure (SMILES) | % cells with GFP-LC3 spots | toxicity
1 | Cc1ccc(-n2c(C)cc(/C=N/Nc3ccc([N+](=O)[O-])cn3)c2C)c(C)c1 | 52% (active) | -31.7%
2 | CC1CC2=C(CC1/C=N/NC(N)=S)C(C)(C)CCC2 (centres undefined) | 39.4% (active) | 20%
3 | Cc1c(CN2CCC(CO)(CCOc3ccccc3)CC2)[nH]c2ccc(Cl)cc12 | 14.1% (inactive) | -12.9%
4 | CC1=CC(C)(C)Nc2ccc(OC(=O)CN3C(=O)C4CCCCC4C3=O)cc21 (centres undefined) | 8.28% (inactive) | 24.4%
5 | O=c1nc2s/c(=C\c3ccco3)c(=O)n2nc1Cc1ccccc1 | 1.32% (inactive) | -3.5%
6 | O=C(c1ccc2ccccc2n1)N1CCN(c2ccccc2Cl)CC1 | 4.83% (inactive) | -5.94%
7 | COCCN(Cc1nc(-c2ccc(C(F)(F)F)cc2)no1)C(C)C | 9.15% (inactive) | 9.9%
8 | COc1cc(/C=N\Nc2ccc([N+](=O)[O-])cn2)ccc1OCC(=O)O | 1.45% (inactive) | -6.18%
9 | O=C(Nc1cccc(F)c1)N1C2CCC1CC(O)(c1cccnc1)C2 (centres undefined) | 1.55% (inactive) | 2.7%
10 | COc1ccc(OC)c(NC(=O)CN2CCN(C(=O)c3ccco3)CC2)c1 | 0.967% (inactive) | 2.86%
11 | N#C/C(=C/c1ccc(N2CCCCC2)o1)C(=O)NCCc1c[nH]c2ccccc12 | 95% (active) | -16.4%
12 | CCNC(=S)N(CCc1c(C)[nH]c2ccc(C)cc12)Cc1ccco1 | 19.1% (active) | 0.117%
13 | O=C(OCC(=O)N1CCN(C(=O)c2ccco2)CC1)c1ccccc1Cc1ccccc1 | 7.07% (inactive) | 4.3%
14 | Cc1c(Cl)cccc1NC(=O)CSc1ccc(-c2cccnc2)nn1 | 0.277% (inactive) | -2.28%
15 | Cc1nc([N+](=O)[O-])c(NCCCO)n1Cc1ccccc1 | 43.4% (inactive) | 4.77%
16 | COCCN(CCOC)C(=S)Nc1ccccc1Cl | 8.84% (inactive) | -8.3%
17 | CCC(=O)c1ccc(OCC(O)CN2CC(C)OC(C)C2)cc1 (centres undefined) | 5.51% (inactive) | -8.47%
18 | CC1=NN(C(=O)CCCc2ccccc2)C(O)(C(F)(F)F)C1 (centres undefined) | 4.12% (active) | 3.92%
19 | CC1(C)CC(=O)c2ccc(O)cc2O1 | 1.01% (inactive) | 7.65%

Row | Structure (SMILES) | % cells with GFP-LC3 spots | toxicity
20 | CN(C)S(=O)(=O)N1CCN(c2ccc([N+](=O)[O-])cc2)CC1 | 20% (active) | 4.08%
21 | COCCNc1nc2nonc2nc1N(C)Cc1ccc(C)cc1 | 1.24% (inactive) | -31.9%
22 | COc1ccc(N2CCN(c3ccc([N+](=O)[O-])nc3)CC2)cc1 | 7.77% (inactive) | 4.08%
23 | N#C/C(=C\C1=C(N2CCOCC2)C(=C\c2ccccc2)/CC1)C(=O)Nc1ccccc1F | 94.8% (active) | 9.15%
24 | CCOC(=O)C1=C(C)OC(N)=C(C#N)C1c1cncc(-c2ccc(F)cc2)c1 (centres undefined) | 6.18% (inactive) | 10.5%
25 | CC(C)(C)NC(=O)CN(C(=O)c1ccc(Cl)nc1)c1cccc2ccccc12 | 0.133% (inactive) | -8.05%
26 | Cc1cc(C)cc(NC(=S)NCCCN2CCOCC2)c1 | 12.3% (inactive) | -2.96%
27 | Nc1nc(SCC(=O)N2CCN(S(=O)(=O)c3ccc(Cl)cc3)CC2)n[nH]1 | 1.97% (inactive) | -0.836%
28 | Cc1cc2c(C)nc(N/N=C/c3ccccc3)nc2o1 | 16.3% (inactive) | 2.3%
29 | COc1cccc(CN(C)CC(=O)Nc2sc3c(c2C#N)CCC3)c1 | 6.72% (inactive) | -31.4%
30 | CCOC(=O)CSc1nc2c(sc(=S)n2CCc2ccccc2)c(=O)n1Cc1ccco1 | 25.9% (inactive) | 36.2%
31 | CC1=NN(C(=O)CCc2ccccc2O)C(O)(C(F)(F)F)C1 (centres undefined) | 3.31% (inactive) | -3.6%
32 | CCN1C(=O)/C(=C2/Sc3ccccc3N2CCCS(=O)(=O)O)SC1=S | 1.02% (inactive) | -10.6%
33 | O=[N+]([O-])/C(N=Nc1ccccc1)=N\Nc1ccccc1 | 16.1% (inactive) | 8.32%
34 | CSc1ncnc2sc(C)c(C)c12 | 10.2% (inactive) | 24.5%
35 | O=c1[nH]c(=S)[nH]c2[nH]c(=S)[nH]c12 | 16.3% (inactive) | 14.2%
36 | Cn1c(=O)c([N+](=O)[O-])c(Oc2ccccc2)c2ccccc21 | 0.277% (inactive) | -4.02%
37 | CCOC(=O)c1cc(NC(=O)c2ccc(Cl)cc2)c(=O)oc1-c1ccccc1 | 15.9% (active) | -0.561%
38 | Cc1ccc(CC(=O)Nc2cccc(C#N)c2)cc1 | 1.19% (inactive) | -8.28%

Row | Structure (SMILES) | % cells with GFP-LC3 spots | toxicity
39 | CSc1nc2ccccc2cc1/C=C(\C#N)c1ccc(Cl)cc1Cl | 26.9% (active) | 3.92%
40 | COc1ccc(S(=O)(=O)Nc2c(C)n(C)n(-c3ccccc3)c2=O)cc1 | 4.67% (inactive) | 4.21%
41 | CCn1c(=N)c(C(=O)NCCCOC)cc2c(=O)n3cccc(C)c3nc21 | 6.38% (inactive) | 16.3%
42 | Cc1ccc(C(=O)NCC2CCCO2)o1 (centres undefined) | 12.6% (inactive) | -1.73%
43 | Cc1ccc(Nc2ccccc2N)cc1 | 78% (active) | 27.6%
44 | COc1ccc(C(=O)OCC(=O)NCC2CCCO2)cc1[N+](=O)[O-] (centres undefined) | 3.86% (inactive) | 1.61%
45 | COC(=O)c1sc(N)c(C(=O)OC)c1COC(=O)CNS(=O)(=O)c1ccc(C)cc1 | 2.17% (inactive) | -4.43%
46 | CCn1c(O)c(N=NC(=O)c2cccc(S(=O)(=O)N3CCCCC3)c2)c2ccccc21 | 17.3% (inactive) | 3.19%
47 | CCc1ccc(NC(=O)Cn2nc(C)c([N+](=O)[O-])c2C)cc1 | 13.4% (active) | 38.8%
48 | O=C(NC1CCCCC1)C1CCCN(S(=O)(=O)c2ccc(Br)s2)C1 (centres undefined) | 0.705% (inactive) | 2.95%
49 | CCOC(=O)c1c(NC(=O)C(C)Sc2c[nH]c3ccccc23)sc2c1CCC2 (centres undefined) | 5.48% (inactive) | 2.6%
50 | COc1ccc(-c2cc(C(F)(F)F)nc(SCCC(=O)NCc3ccco3)n2)cc1 | 14.8% (inactive) | 0.225%
51 | CC(C)C(=O)Nc1c(O)c2ccccc2[nH]c1=O | 0.457% (inactive) | 5.73%
52 | COc1ccc([C@H]2[C@H](C(C)=O)N3N=Cc4ccccc4C3C23C(=O)OC(C)(C)OC3=O)cc1 (some centres undefined) | 3.81% (inactive) | -2.15%
53 | COc1ccc(OC)c(C(=O)c2ccc(C(=O)N3CCN(Cc4csc(C)n4)CC3)cc2)c1 | 1.64% (inactive) | 6.76%
54 | CCN1C(=O)/C(=C\N2CCN(c3cccc(Cl)c3)CC2)SC1=S | 4.39% (active) | 13.1%
55 | COc1cc(OC)c(C(=O)Nc2ccccc2-c2ccccc2)cc1OC | 7.38% (inactive) | -2.46%
56 | COc1ccc(CCc2nnc(CCC(=O)NCc3cnn(-c4ccccc4C)c3)o2)cc1 | 10.6% (inactive) | -18.2%
57 | N#Cc1ccsc1NC(=O)CN1CCN(S(=O)(=O)c2cc(Cl)ccc2Cl)CC1 | 7.41% (inactive) | 41.3%
